The list is not random: actives were taken first. Their share in the collection is about 3%.
Sm TGR block = blocks Schistosoma mansoni thioredoxin glutathione reductase; Q962Y6; purified TGR, DTNB reduction, TNB absorbance 405 nm; Potency, µM (doses to about 114 µM), actives largely listed as inhibitors; 360,000 tested, 3% active; AID 485364; active = well fitted inhibition curve with a large enough effect; inconclusive = small, poorly fitted or top-dose-only effect; inactive = no such curve, though single readings can be large or run the other way; note: nearly all actives have a fitted effect of over 60% in size
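First, TGR (20 nM dispensed) and NADPH were mixed with compound. Second, a 15 min room-temperature incubation followed. Third, further NADPH and then DTNB were added to start the reaction. Finally, TNB absorbance was monitored kinetically.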
SARS PLP yeast = inhibitors of SARS-CoV papain-like protease in yeast. Potency, µM (highest dose often 32.9 µM), actives largely listed as activators. 330,000 tested, 0.19% active. S. cerevisiae expressing SARS-CoV PLpro, growth rescue; calls by dose curve; note: nearly all actives have a fitted effect of over 55% in size
Hits are given with their value; i = inactive; ? = inconclusive; nt = no result shown; [ ] = remark or other dose.

SMILES	Sm TGR block	SARS PLP yeast
CCc1ccc(S(=O)(=O)Nc2cccc(-c3ccc(N4CCOCC4)nn3)c2)cc1	i	nt
O=C(COC(=O)/C=C/c1ccc(Br)o1)NCCCN1CCCC1=O	31.6µM	i
CCOc1ccc(NC(=O)C2CCN(c3nc4ccccc4[nH]3)CC2)cc1	i	nt
COc1ccc(NC(=O)c2c(N)no[n+]2[O-])cc1	i	i
Cc1cc(C)c2c(NC(=S)NC(=O)c3ccccc3)nn(C)c2n1	?	i
COc1ccc(-c2nc(CS(=O)CC(=O)NC3CCC(C)CC3)c(C)o2)cc1OC (centres undefined)	35µM	i
CCN(CC(=O)Nc1ccc(NC(C)=O)cc1)C(=O)/C=C/c1ccc(C)o1	45µM	i
CCOC(=O)C1=C(O)c2ccccc2C(=O)/C1=C\c1ccc(C)cc1	3.5µM	i
Cc1cc2c(c(=O)n1Cc1ccccc1)C1O[C@](CCCCN3C(=O)c4ccccc4C3=O)(Cc3cc(C#N)ccc31)O2	?	i[6.58 µM]
CCC(CC)C(=O)Nc1cccc(-c2nc3cccnc3s2)c1C	i	nt
CCOC(=O)N1CCC(N2Cc3cccc(C(=O)N4CCN(c5cccc(C)c5C)CC4)c3C2=O)CC1	i	i
C=CCOc1c(Br)cc(C2C3=C(CCCC3=O)N(C)C3=C2C(=O)CCC3)cc1OCC	i	i
C=CCSc1nnc(NC(=O)c2nc(SCC)ncc2Cl)s1	i	i
COc1ccc2c(c1)CC/C2=N\NC(=O)c1ccccc1	i	i
O=C(NC(=S)NCCN1CCOCC1)c1ccc(F)cc1	i	i
CCOC(=O)c1c(-c2ccc(C)cc2)csc1NC(=O)c1cc2ccccc2oc1=O	14µM	nt
Cc1ccc([N+](=O)[O-])cc1NC(=S)NC(=O)C(C)(C)C	45µM	i
O=C(CCl)Nc1cccc(S(=O)(=O)N2CCCCCC2)c1	11.2µM	i
Cc1ccc(C)c(CSc2nc3ccncc3n2Cc2nc(-c3ccccc3Cl)oc2C)c1	i	nt
CCOc1ccc(-c2nc(S(=O)(=O)c3ccccc3)c(NC)o2)cc1	i	i
CC(C)CC(C(=O)NCCc1ccccc1)N1Cc2ccccc2C1=O (centres undefined)	i	nt
CCN1CCN(C(c2ccccc2Cl)c2sc3nc(-c4ccco4)nn3c2O)CC1 (centres undefined)	i	nt
COCCn1c(CCC(=O)O)ccc1-c1cccs1	14µM	i
CCn1c(C)cc(/C=C2\NC(=O)N(CC(=O)Nc3cccc(C)c3)C2=O)c1C	i	i
N#Cc1ccc(OC(=O)c2cnccn2)cc1	22.4µM	i
SMILES	Sm TGR block	SARS PLP yeast
COc1cc(C(c2c(O)cc(C)[nH]c2=O)c2c(O)cc(C)[nH]c2=O)ccc1O	i	i
CN(CCC(=O)c1ccccc1)CCC(=O)c1ccccc1	i	i
C=CCc1cc(/C=C/c2nc(O)c([N+](=O)[O-])c(=O)[nH]2)cc(OC)c1O	44.7µM	i
Cc1cc(C(=O)CSc2nnnn2C)c(C)n1-c1ccc2c(c1)OCCO2	35µM	i
CCOc1cc(C2C(C(=O)N3CCCCC3)=C(C)NC3=C2C(=O)CCC3)cc(Br)c1O (centres undefined)	25µM	i
CC(C)C1Oc2ccccc2N(CC(=O)N(C)C2CCCCC2)C1=O (centres undefined)	i	i
CCN(CC)c1cc(NCCO)c([N+](=O)[O-])c2nonc12	i	i
COc1ccc(C(=O)Nc2ccc(NC(=O)c3cccs3)cc2)cc1[N+](=O)[O-]	i	i
CC1(C)CC(=O)c2sc(NC(=O)CCS(=O)(=O)c3ccccc3)nc2C1	i	i
COC(=O)c1c(C)oc(C)c1S(=O)(=O)NC(C)(C)C	25µM	i
C#CC[N+](CC)(CC)CC#Cc1cccc(Cl)c1	i	i
COc1ccc(NC(=O)c2oc3ccccc3c2NC(=O)C2CCCCC2)c(OC)c1	i	nt
Fc1ccc(NC(=S)Nc2nccs2)cc1	?	i
O=C(CN1CCN(Cc2ccccc2)CC1)N/N=C\C=C/c1ccco1	?	i
CCCSc1nnc(NC(=O)Nc2ccc(C)cc2)s1	i	i
Cc1ccc(Cl)cc1N1CCN(C(=O)c2ccc(NC(=O)c3nsc4ccccc34)cc2)CC1	i	nt
Cc1ccc(S(=O)(=O)NCC(c2ccc(N(C)C)cc2)N2CCCC2)cc1 (centres undefined)	i	nt
Cc1nnc(SCC2=C(C(=O)O)N3C(=O)C(NC(=O)Cn4nc(C(F)F)c(Cl)c4C)C3SC2)s1 (centres undefined)	13µM	i
Cc1[nH]c2ccc(C(=O)N3CCC(C(N)=O)CC3)cc2c1C	nt	i
Cc1occc1-c1nnc(SCC(=O)c2c[nH]c3ccccc23)n1C	18µM	i
COc1ccc(OC)c(NC(=O)c2c(NCc3ccc(C)o3)sc3c2CCCCC3)c1	3.5µM	nt
COC(=O)C1=CN(C)C=C(C(=O)OC)C1c1ccsc1	i	i
COc1ccc(C2(C)NC(=O)N(CC(=O)NC(C)c3ccc(CC(C)C)cc3)C2=O)cc1 (centres undefined)	i	i
COc1ccc(Cl)cc1NC(=S)NCc1cccnc1	13µM	i
O=C(Nc1ccccc1C(=O)OCc1cc(=O)n2c3c(sc2n1)CCCC3)c1ccc(F)cc1	i	nt
SMILES	Sm TGR block	SARS PLP yeast
O=C(c1ccco1)N1CCN(C(=O)c2ccc(CS(=O)c3ccc(Cl)cc3)o2)CC1 (centres undefined)	40µM	i
CCCCCc1c2c(cc(O)c1C(=O)O)OC(=O)c1c(cc(OC)cc1C(=O)CCCC)O2	40µM	i
CCCn1c(N)c(N(CCOC)C(=O)c2cc(-c3ccco3)nc3ccccc23)c(=O)[nH]c1=O	17.8µM	i
CCOC(=O)c1cccc(NC(=O)NC2COc3ccccc3C2)c1 (centres undefined)	i	nt
O=C(c1ccco1)N1CCN(Cc2c(Cl)cccc2Cl)CC1	i	i
CCCC(=O)NCc1ccc2c(c1)cc(C)n2C	i	i
O=C(NCCc1csc(-c2cccc(F)c2)n1)C(=O)Nc1cc(F)ccc1F	i	nt
Cc1cccc(N2CCN(S(=O)(=O)c3ccc(-c4cc(C(F)(F)F)on4)s3)CC2)c1C	i	nt
Cc1cn(C)c(CC(=O)Nc2ccc(F)cc2Cl)c1C(=O)O	i	nt
COCCNC(=O)Cn1nc(C(F)(F)F)c(Br)c1C	i	i
CCN(CC)S(=O)(=O)c1ccc(NC2c3ccccc3C(=O)N2Cc2ccco2)cc1 (centres undefined)	22µM	i
COC(=O)C1=C(C(=O)OC)C(c2cc(Cl)ccc2O)c2sc(=O)[nH]c2S1 (centres undefined)	39.8µM	i
CCCCN(CCCNC(=O)c1cc(Nc2ccc(OC)c(OC)c2)nc2ccccc12)Cc1ccccc1	i	nt
O=C(/C=C/c1c(Cl)cccc1Cl)NCCc1ccccc1	i	i
CC(=O)NC(c1cc(F)c2cccnc2c1O)C(C)C (centres undefined)	i	i
CCCN(CCC)c1ccc(C2N=C(N)Nc3nc4ccccc4n32)cc1 (centres undefined)	i	nt
Cc1c(C(=O)NCCc2ccccc2)cccc1-n1cnc2cccnc21	i	nt
CCn1c2ccccc2c2nnc(N3CCN(c4cccc(Cl)c4)CC3)nc21	i	nt
Cn1c(SCC(=O)NCc2ccco2)nc2ccccc2c1=O	i	i
